Shown are actives, neighbours in structure and some others; about 2.8% of the full set was active somewhere.
Shn3 inh set2 = reduces Shn3 3'UTR luciferase signal in osteoblasts; Clone20 osteoblast Shn3 3'UTR firefly luciferase, 24 h; inhibition, % at 12.5 µM; hit rate 0.52% among 360,000; AID 588674;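 active = mean inhibition of at least 75% with every replicate also reaching 75%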;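 note: 0% = median of neutral control wells and 100% = pilot-screen positive control compound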
Peg3 prom inh = reduces Peg3 promoter-driven luciferase expression in HeLa. inhibition, % at 20 µM. hit rate 1.7% among 360,000. HeLa PEG-Prom luciferase reporter, luminescence, overnight. AID 588405;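 active = inhibition of at least 50% at 20 µM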
CF NFkB inh = cystic fibrosis NF-kB activation inhibition | KKLEB NF-kB-GFP reporter, PAF-induced, GFP fluorescence overnight | hit rate 0.86% among 360,000 | inhibition, % at 5 µM;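 active = at least 50% inhibition at 5 µM, scaled per plate between neutral and stimulator controls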;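 note: PAF is a Pseudomonas aeruginosa culture filtrate used as stimulus; plate controls were PAF-stimulated DMSO wells for no effect and unstimulated DMSO wells for full effect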
HIF-2a inh = HIF-2a inhibition | AID 624352 | hit rate 0.72% among 360,000 | inhibition, % at 18.8 µM | 786-0 RCC cells HIF-2a reporter, luciferase luminescence, overnight;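 active = inhibition of the luminescence signal of 40% or more relative to plate controls, in a single-dose primary screen at 18.75 µM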
MITF TRPM1 inh = reduces MITF-dependent TRPM1 promoter luciferase signal; SK-MEL-5 TRPM1 promoter luciferase, 24 h; inhibition, % at 12.5 µM; hit rate 0.83% among 330,000;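 active = mean inhibition across replicates of 60% or more, whatever share of single replicates reaches that level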
KKLEB tox = reduces viability of KKLEB cystic fibrosis airway cells. KKLEB CF airway cells viability, ATPlite luminescence, overnight; hits give low values; cells stimulated with P. aeruginosa culture filtrate. activity change (cytotoxicity), % at 5 µM. hit rate 0.36% among 360,000. AID 602141;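 active = corrected activity change at or below -50% at 5 µM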
An asterisk follows results filed as active.

C[C@]12CC[C@H](O)CC1=CC(=O)C1C2CC[C@]2(C)C(=O)CCC12 (stereo partly drawn) was read as Shn3 inh set2 -1, Peg3 prom inh 4, CF NFkB inh 6, HIF-2a inh 2, MITF TRPM1 inh -4 and KKLEB tox -1.
`CN1CCN(c2ccc([N+](=O)[O-])c3no[n+]([O-])c23)CC1` gave Shn3 inh set2 97*, Peg3 prom inh 102*, CF NFkB inh 59*, HIF-2a inh 61*, MITF TRPM1 inh 86* and KKLEB tox -56*.
`COC(=O)C1=C(C(=O)OC)SC2(S1)C(C(=O)OC)=C(C(=O)OC)Sc1c2ssc1=O` gave Shn3 inh set2 98*, Peg3 prom inh 111*, CF NFkB inh 113*, HIF-2a inh 88*, MITF TRPM1 inh 101* and KKLEB tox -69*.
Screening CCNC(=O)NC(=O)C(C)OC(=O)c1c(C)nn(Cc2ccccc2)c1Cl (stereo not drawn) returned Shn3 inh set2 8, Peg3 prom inh 9, CF NFkB inh 12, HIF-2a inh 29, MITF TRPM1 inh 5 and KKLEB tox -11.
For CCOP(=O)(OCC)C(NC(=O)c1ccccc1C)C(Cl)(Cl)Cl (stereo not drawn) the results were Shn3 inh set2 0, Peg3 prom inh -9, CF NFkB inh 4, HIF-2a inh 4, MITF TRPM1 inh 6 and KKLEB tox 6.
Oc1ccccc1-[n+]1c(-c2ccccc2)cc(-c2ccccc2)cc1-c1ccccc1 was read as Shn3 inh set2 -13, Peg3 prom inh 13, CF NFkB inh -15, HIF-2a inh -6, MITF TRPM1 inh 12 and KKLEB tox 15.
Brc1ccc(-[n+]2c(-c3ccccc3)cc(-c3ccccc3)cc2-c2ccccc2)cc1 was read as Shn3 inh set2 90*, Peg3 prom inh 31, CF NFkB inh 30, HIF-2a inh 2, MITF TRPM1 inh 70* and KKLEB tox -9.
`O=C(CCc1nc(-c2ccccc2F)no1)N1CCC2(CC1)OCCO2` gave Shn3 inh set2 -6, Peg3 prom inh 5, CF NFkB inh 5, HIF-2a inh 5, MITF TRPM1 inh 2 and KKLEB tox -4.
Clc1ccc(C(c2ccc(Cl)cc2)n2cc[n+](CC(OCc3ccc(Cl)cc3Cl)c3ccc(Cl)cc3Cl)c2)cc1 (stereo not drawn) was read as Shn3 inh set2 87*, Peg3 prom inh 102*, CF NFkB inh 56*, HIF-2a inh 97*, MITF TRPM1 inh 103* and KKLEB tox 8.
`CCn1nc(-c2ccccc2)nc2c(=O)n(C)c(=O)nc1-2` gave Shn3 inh set2 8, Peg3 prom inh 8, CF NFkB inh 3, HIF-2a inh 17, MITF TRPM1 inh 99* and KKLEB tox -16.
For CCCCCCC(C)(C)c1ccc([C@@H]2C[C@H](O)CC[C@H]2CCCO)c(O)c1 the results were Shn3 inh set2 -10, Peg3 prom inh 83*, CF NFkB inh -5, HIF-2a inh 15, MITF TRPM1 inh 9 and KKLEB tox -10.
Screening c1ccc(CCN2CCCCC2)nc1 returned Shn3 inh set2 -6, Peg3 prom inh -17, CF NFkB inh -4, HIF-2a inh 1, MITF TRPM1 inh -3 and KKLEB tox -4.
Nc1ccc(C2(c3ccc(N)cc3)c3ccccc3-c3ccccc32)cc1 was read as Shn3 inh set2 -17, Peg3 prom inh 27, CF NFkB inh 75*, HIF-2a inh 27, MITF TRPM1 inh 4 and KKLEB tox -57*.
For CSCCC(c1nnnn1-c1c(C)cccc1C)N1CCC(n2c(=O)[nH]c3ccccc32)CC1 (stereo not drawn) the results were Shn3 inh set2 16, Peg3 prom inh 18, CF NFkB inh 37, HIF-2a inh -5 and KKLEB tox -26.
C/C(=N\N1CCCCC1c1cccnc1)c1c(O)n(C2CCCCC2)c(=S)[nH]c1=O (stereo not drawn) was read as Shn3 inh set2 -3, Peg3 prom inh 29, CF NFkB inh 22, HIF-2a inh 32, MITF TRPM1 inh -11 and KKLEB tox -12.
